From PubChem BioAssay AID1209 (Sanford-Burnham Center for Chemical Genomics, 2008)
Where “and” joins values, the source holds several entries; their conditions need not be identical. Identical values can stand only once. Hit rate of the full screen: of about 190,000 compounds, about 810 (0.43%) were called active. Shown is part of a subset that was picked to be rich in actives. Values without a mark were called inactive. No stated cut-off is given here; in the data, active means inhibition above about 50%; inactive means the rest.

Target: Mannose-6-phosphate isomerase (Homo sapiens) (UniProt P34949)
Assay: inhibitors of human PMI, primary screen, biochemical, fluorescence intensity, coupled assay (AID 1209);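 further: plate controls were DMSO vehicle for no effect and wells lacking substrate for full effect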
Conditions: purified PMI enzyme, at 20 µM, hits give high values

Mannose-6-phosphate isomerase (Homo sapiens), sequence (P34949 whole entry, looked up): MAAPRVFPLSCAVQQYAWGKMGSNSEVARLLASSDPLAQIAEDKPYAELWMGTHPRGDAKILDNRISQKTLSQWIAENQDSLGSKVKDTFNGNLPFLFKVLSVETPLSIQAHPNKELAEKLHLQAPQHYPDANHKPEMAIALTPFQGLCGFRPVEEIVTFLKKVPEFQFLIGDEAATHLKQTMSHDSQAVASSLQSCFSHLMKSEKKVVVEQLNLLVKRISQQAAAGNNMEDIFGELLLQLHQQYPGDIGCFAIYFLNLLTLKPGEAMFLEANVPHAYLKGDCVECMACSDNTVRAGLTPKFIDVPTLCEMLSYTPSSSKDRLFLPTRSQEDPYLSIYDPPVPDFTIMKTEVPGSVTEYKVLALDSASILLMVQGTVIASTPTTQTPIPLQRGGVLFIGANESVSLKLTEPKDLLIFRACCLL

Question: How did the inhibition turn out when `COc1cc2c(cc1O)CC[C@@H]1[C@@H]2CC[C@]2(C)[C@@H](O)CC[C@@H]12` was run?
Answer: 1.7%

Question: `CC(=O)OCCCNc1cc(Sc2ccc(Cl)cc2)c2nonc2c1[N+](=O)[O-]` was tested. Which inhibition did it give?
Answer: 30.1%

Question: For `OCCCc1ccc(O)c(O)c1`, which inhibition is on record?
Answer: 35.2%

Question: Which inhibition does the source give for `Cc1nc(-c2ccc(O)c(O)c2)cs1` here?
Answer: 47%

Question: How did the inhibition turn out when `COCCNC(=O)NC1(C(F)(F)F)Oc2ccc(Cl)cc2O1` (centres undefined) was run?
Answer: 22.5%

Question: For `CCCCOc1ccc(/C=C/C(=O)NC2=Nc3ccccc3NC(C)=C2C(=O)OCC)cc1OC`, which inhibition is on record?
Answer: 65.6% (active)

Question: `CC1CCc2c(sc(NC(=O)Cn3nc(C(F)(F)F)c4c3CCCCC4)c2C#N)C1` (centres undefined) was tested. Which inhibition did it give?
Answer: -0.9%

Question: For `Cc1cc2cc(C=C(C#N)C#N)c(Cl)nc2cc1C`, which inhibition is on record?
Answer: 20.3%

Question: For `O=C(N/N=C\c1ccc(-c2ccccc2[N+](=O)[O-])o1)C1COc2ccccc2O1` (centres undefined), which inhibition is on record?
Answer: 33.9%

Question: `Cc1sc(NC(=S)NC(=O)c2ccco2)c(C#N)c1C` was tested. Which inhibition did it give?
Answer: 4.5%

Question: `CN(C)CCCN(C(=O)COc1ccc(Cl)cc1)c1nc2ccc(F)cc2s1` was tested. Which inhibition did it give?
Answer: -8%

Question: For `CCOC(=O)Cc1csc(-n2sc3ccccc3c2=O)n1`, which inhibition is on record?
Answer: 98.9% (active)

Question: `CCN1C(=O)c2cccc3c(S(=O)(=O)Nc4ccccc4)ccc1c23` was tested. Which inhibition did it give?
Answer: -1%

Question: Which inhibition does the source give for `CCN(CC)CCOC(=O)c1c(C)oc2ccc(OC)cc12` here?
Answer: -3.8%

Question: How did the inhibition turn out when `CCOc1ccccc1CN1CCN(S(=O)(=O)CC)CC1` was run?
Answer: 3.5%

Question: For `CCOC(=O)C1CCN(Cc2c(O)ccc3ccccc23)CC1`, which inhibition is on record?
Answer: 28.5%

Question: With `Cc1nc2[nH]c(=S)n(C)c(=O)c2nc1C` as the compound, how does the inhibition read?
Answer: -17.3%

Question: With `O=C(Nc1cc(N2CCOCC2)ncn1)NC1(C(F)(F)F)Oc2ccccc2O1` as the compound, how does the inhibition read?
Answer: 35.5%

Question: How did the inhibition turn out when `CC(C)NC(=O)c1onc(CSc2ccc(F)cc2)c1C(=O)O` was run?
Answer: -5.1%

Question: With `CCOC(=O)Cc1csc(NC(=O)CSc2nnc(-c3ccc(F)cc3)o2)n1` as the compound, how does the inhibition read?
Answer: -5.5%

Question: How did the inhibition turn out when `CCNC(=O)CC1SC(=Nc2ccc(C)cc2)NC1=O` (centres undefined) was run?
Answer: -4.7%

Question: For `COc1ccc(OC)c(-c2c3cc(O)c(=O)cc-3oc3cc(O)c(O)cc23)c1`, which inhibition is on record?
Answer: 61.1% (active)

Question: How did the inhibition turn out when `CN(C)C(=O)CCSc1nnc(-c2ccncc2)o1` was run?
Answer: -4.7%

Question: How did the inhibition turn out when `COC(=O)c1cc(=O)nc2sc(-c3ccc(F)cc3)nn12` was run?
Answer: 72.4% (active)

Question: With `Cc1ccc(N2CCN(CC(O)COc3ccc([N+](=O)[O-])cc3)CC2)cc1` (centres undefined) as the compound, how does the inhibition read?
Answer: -2%

Question: `Cc1occc1C(=O)Nc1nnc(-c2cccs2)s1` was tested. Which inhibition did it give?
Answer: 6.2%

Question: Which inhibition does the source give for `CCCn1c(=O)c2ccccc2n2c(SCCOc3ccc(C)cc3)nnc12` here?
Answer: 12.7%

Question: For `NCCCNC(=O)c1ccc(/C=N/O)nc1`, which inhibition is on record?
Answer: 0.9%

Question: For `Cc1cccc(N2C(=O)SC(SC(=Nc3ccccc3)Nc3ccccc3)C2=O)c1` (centres undefined), which inhibition is on record?
Answer: 52.5% (active)

Question: Which inhibition does the source give for `Nc1ncnc2nc(SCc3ccccc3)[nH]c12` here?
Answer: 9.5%

Question: How did the inhibition turn out when `CCn1c(SCC(=O)N2CCN(c3ccc(F)cc3)CC2)nnc1-c1ccncc1` was run?
Answer: 8.1%

Question: Which inhibition does the source give for `Cc1ccc(S(=O)(=O)NCc2ccc(/C=C(/C#N)C(=O)NCc3ccccc3)o2)cc1` here?
Answer: 58.4% (active)

Question: `CCCCNC(c1ccccc1)c1ccncc1` (centres undefined) was tested. Which inhibition did it give?
Answer: 6.1%

Question: For `Cc1ccc(NCc2ccc(O)c3ncccc23)cc1C`, which inhibition is on record?
Answer: 55.8% (active)

Question: With `Cn1c(=O)c2c(nc(NC3CCCCC3)n2CC(=O)C23CC4CC(CC(C4)C2)C3)n(C)c1=O` as the compound, how does the inhibition read?
Answer: 1.2%

Question: With `COc1cc2c(C#N)c(N3CCc4ccccc4C3)nc(N)c2c(N)n1` as the compound, how does the inhibition read?
Answer: 64.3% (active)

Question: With `CC(C)CCn1c(=O)c(C(=O)N/N=C/c2cccc(F)c2)c(O)c2ccccc21` as the compound, how does the inhibition read?
Answer: -3.7%

Question: How did the inhibition turn out when `Cc1nn(-c2ccccn2)c2c1-c1nc(N)ncc1CC2` was run?
Answer: 4.1%

Question: Which inhibition does the source give for `CCCCCCCNC(=O)COc1ccc2c(c1)C(=O)CC(C)(C)O2` here?
Answer: 2.9%

Question: Which inhibition does the source give for `CCOc1c(Cl)cc(CNC(C)(C)CC(C)(C)C)cc1OC` here?
Answer: 4.6%

Question: `Cc1cc(C)c(S(=O)(=O)/N=C2/C=C(Sc3ncn[nH]3)C(=O)c3ccccc32)cc1C` was tested. Which inhibition did it give?
Answer: 98.1% (active)

Question: With `Cc1cccc(NC(=O)c2ccc(NCC3CCCO3)c([N+](=O)[O-])c2)c1` (centres undefined) as the compound, how does the inhibition read?
Answer: 2%

Question: With `CC1CCN(CC(=O)N2c3ccccc3CC2C)CC1` (centres undefined) as the compound, how does the inhibition read?
Answer: -23.2%

Question: Which inhibition does the source give for `Cc1ccc(NC(=S)Nc2cccc3cnccc23)cc1C` here?
Answer: -0.2%

Question: `Oc1ccc(-c2csc(-c3ccccc3)n2)cc1O` was tested. Which inhibition did it give?
Answer: 62.6% (active)

Question: For `COc1ccc(CCNC(=O)c2nnn(CC(=O)Nc3cccc(F)c3)c2N)cc1OC`, which inhibition is on record?
Answer: -0.3%

Question: For `Cn1cnc2ccc([N+](=O)[O-])cc2c1=O`, which inhibition is on record?
Answer: -6%

Question: How did the inhibition turn out when `CCCCNC(=S)NNC(=O)c1csc(C)c1CC` was run?
Answer: -8.1%

Question: How did the inhibition turn out when `CCOC(=O)c1c(-c2ccc(C)cc2)csc1/N=C/N(C)C` was run?
Answer: 12.2%

Question: For `NS(=O)(=O)c1ccc(CNC(=S)NCc2ccc(Cl)cc2)cc1`, which inhibition is on record?
Answer: 6.3%

Question: With `CCC(C)c1ccccc1NC(=O)Cc1coc2cc3c(cc12)CCC3` (centres undefined) as the compound, how does the inhibition read?
Answer: 19.4%

Question: `Cc1[nH]n(-c2ccccc2)c(=S)c1C=Nc1ccc([N+](=O)[O-])cc1` was tested. Which inhibition did it give?
Answer: 69.1% (active)

Question: How did the inhibition turn out when `COc1ccccc1-n1c(SCc2cc(=O)oc3cc(O)ccc23)nc2ccccc2c1=O` was run?
Answer: 8.3%

Question: With `CCOC(=O)c1c(CN2CCC(C)CC2)oc2ccc(OC)cc12` as the compound, how does the inhibition read?
Answer: -3.3%

Question: How did the inhibition turn out when `CCOC(=O)C1=C(C)NC(C)=C(C(=O)OC)C1c1cccc([N+](=O)[O-])c1` (centres undefined) was run?
Answer: 13.5% and 1.6%

Question: For `Cc1ccc(NCC(=O)N/N=C/c2c[nH]c3ccccc23)cc1`, which inhibition is on record?
Answer: 0%

Question: Which inhibition does the source give for `CC1CCCC2(C1)NC(=S)N(c1ccccc1)N2` (centres undefined) here?
Answer: -48.4%

Question: How did the inhibition turn out when `COC(=O)c1ccc2c(c1)C(C)(C)C(/C=C/c1ccc(OC)c(OC)c1OC)=[N+]2C` was run?
Answer: 91.8% (active)

Question: With `O=C(NC(NC(=O)c1ccccc1)c1ccccc1)c1ccccc1` as the compound, how does the inhibition read?
Answer: -8.6%

Question: Which inhibition does the source give for `Cc1cc(N2CCOCC2)nc2ccc(NC(=S)N3CCCCC3C)cc12` (centres undefined) here?
Answer: 52.4% (active)

Question: `CN(CCO)c1cc(N2CCCCC2)c2nonc2c1[N+](=O)[O-]` was tested. Which inhibition did it give?
Answer: -0.9%

Question: With `Cc1ccc2[nH]c3c(c2c1)CCc1cn[nH]c1-3` as the compound, how does the inhibition read?
Answer: 69.4% (active)

Question: Which inhibition does the source give for `COc1ccc(NC(=O)c2c(F)cccc2F)cc1S(=O)(=O)Nc1ccc(Br)cc1` here?
Answer: 19.4%

Question: How did the inhibition turn out when `COc1ccc(OC)c(-n2c(=S)[nH]c3c(sc(=S)n3-c3ccccc3)c2=O)c1` was run?
Answer: 9.9%
